Results on 92 molecules are retold here after PubChem BioAssay AID720504 (National Center for Advancing Translational Sciences (NCATS), 2013).

Molecules are shown by their SMILES. About 10,000 (2.8%) of roughly 360,000 compounds were called active. Another 4% or so got no clear call; they are omitted. Calls follow the shape of the dose curve; as a rule, active = well fitted inhibition curve with a large enough effect; inconclusive = small, poorly fitted or top-dose-only effect; inactive = flat fitted curve, though single readings scatter. This excerpt belongs to a sample that is enriched for actives.
% is scaled to controls: 0 for no effect and ±100 for the full control effect; potency is read from the fitted curve at half-maximal effect.

Chain of Serine/threonine-protein kinase PLK1 (Homo sapiens) (P53350 whole entry, looked up, the tested form may be a part): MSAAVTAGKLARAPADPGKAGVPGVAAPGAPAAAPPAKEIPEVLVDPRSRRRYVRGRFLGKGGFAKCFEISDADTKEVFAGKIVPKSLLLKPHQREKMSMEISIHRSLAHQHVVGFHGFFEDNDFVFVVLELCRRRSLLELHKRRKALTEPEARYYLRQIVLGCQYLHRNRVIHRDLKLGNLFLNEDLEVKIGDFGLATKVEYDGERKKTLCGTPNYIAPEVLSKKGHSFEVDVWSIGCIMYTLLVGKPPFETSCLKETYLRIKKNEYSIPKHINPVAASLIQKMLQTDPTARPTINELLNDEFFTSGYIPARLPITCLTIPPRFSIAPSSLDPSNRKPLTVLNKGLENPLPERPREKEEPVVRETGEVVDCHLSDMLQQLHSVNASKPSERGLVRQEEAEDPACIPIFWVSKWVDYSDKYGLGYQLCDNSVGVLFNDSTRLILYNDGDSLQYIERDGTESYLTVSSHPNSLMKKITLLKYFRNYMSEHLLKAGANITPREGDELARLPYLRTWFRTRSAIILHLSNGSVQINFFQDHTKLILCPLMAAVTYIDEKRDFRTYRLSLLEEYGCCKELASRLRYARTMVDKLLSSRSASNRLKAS

This assay addresses Serine/threonine-protein kinase PLK1 (Homo sapiens) (UniProt P53350). As to the kind of experiment: qHTS for Inhibitors of PLK1-PDB (polo-like kinase 1 - polo-box domain): Primary Screen. Also: nearly all actives have a fitted effect of over 65% in size. As to max response, negative = inhibition: series mostly up to about 57 µM. Conditions: Plk1 PBD binding of FITC phosphopeptide, fluorescence polarization. Background: In qHTS, concentration-response curves come from the screen itself.
`Cc1nc2c(OCc3ccc(Cl)cc3)cccn2c1N(C)Cc1cccs1`: the max response, negative = inhibition is -7.96% (inactive).
On the same count and under the same terms, the same measure for `COc1cc(/C=N/O)cc(Br)c1OS(=O)(=O)c1ccc(C)cc1`: 4.61% (inactive); for `O=C(NC(c1ccc(Cl)cc1)c1cnccn1)C1CCN(Cc2ccc(Cl)cc2)CC1` (configuration not stated): 2.32% (inactive).
On to `Nc1ccc2[nH]c(=S)sc2c1`, for which the Potency is 2.99 µM (active).
As for `Clc1c(OCCCn2ccnc2)ccc2ccccc12`, the max response, negative = inhibition was -25.1% (inactive).
On the same count and under the same terms, the same measure for `OC(c1ccccc1)(c1ccccc1)C1CCN(CCCOc2ccccc2)CC1`: 0.305% (inactive).
Consider `COc1ccc(-c2cnc3c(c2)C(=O)N([C@H](C)CO)C[C@@H](C)[C@H](CN(C)Cc2ccccc2)O3)cc1`, for which the max response, negative = inhibition was -12.1% (inactive).
With `O=C1/C(=C\c2ccc([N+](=O)[O-])cc2)CS(=O)(=O)C/C1=C/c1ccc([N+](=O)[O-])cc1`, the Potency was 4.23 µM (active).
For the molecule `COc1ccc(CNC(=O)C2CCN(S(=O)(=O)c3ccc(SC)cc3)CC2)cc1`, the max response, negative = inhibition was -7.7% (inactive).
As to `COc1ccc(-n2c(-c3ccc(Cl)cc3)n[nH]c2=S)c(OC)c1`, the max response, negative = inhibition is -18.3% (inactive).
With `O=C(Cn1cnc2c(OCc3ccccc3)ncnc21)NCCCn1ccnc1`, the max response, negative = inhibition was -12.9% (inactive).
Turning to `CCc1ccc(C2C(C#N)=C(N)N(N(C)C)C3=C2C(=O)CCC3)s1` (configuration not stated), the max response, negative = inhibition was 2.14% (inactive).
Take `CC(C)C[C@H]1CNC(=S)N1C[C@H]1CCCN1C[C@H](Cc1ccc(O)cc1)N1C[C@H](Cc2ccc(O)cc2)N(CC2CCCCC2)C1=S`: the max response, negative = inhibition was 1.95% (inactive).
For `COc1cccc(CN(C)C(=O)CC[C@H]2O[C@@H](n3cnc4c(NC(=O)c5ccccc5)ncnc43)[C@H](O)[C@@H]2O)c1`, the max response, negative = inhibition is -1.63% (inactive).
On the same count and under the same terms, next, `Cc1cc(C)c(C#N)c(SCc2ccc3c(c2)OCO3)n1`: -1.63% (inactive); `c1nc(COc2nsnc2N2CCOCC2)cs1`: -14.8% (inactive); `CC(=O)Nc1ccc2c3c(ccc([N+](=O)[O-])c13)CC2`: -1.77% (inactive).
As to `CCCCC(=O)NC(c1ccc(OC)c(OC)c1)c1ccc2cccnc2c1O` (configuration not stated), the max response, negative = inhibition is -4.18% (inactive).
With `CCCCc1c(-c2ccc(Cl)cc2)ncn1CCc1ccccc1OC`, the max response, negative = inhibition was 5.05% (inactive).
Consider `O=C(Oc1ccc(Br)cc1C(=S)N1CCOCC1)c1cccc([N+](=O)[O-])c1`, for which the Potency is 11.9 µM (active).
With `CC1CCN(C(=O)c2ccc(S(=O)(=O)Cc3cc(F)ccc3F)c([N+](=O)[O-])c2)CC1`, the Potency is 15 µM (active).
Regarding `O=C1c2ccccc2C(c2nc3ccccc3[nH]2)N1c1ccccc1` (configuration not stated), the max response, negative = inhibition is 3.28% (inactive).
Take `O=C(Nc1ccc2c(c1)OCCO2)C1c2ccccc2OCC(=O)N1Cc1ccccn1` (configuration not stated): the max response, negative = inhibition is -7.8% (inactive).
Regarding `Cc1cc(C)c(-c2c(O)c3ccccc3n(C)c2=O)c(C)c1`, the max response, negative = inhibition was -5.02% (inactive).
In the case of `O=C(N/N=C/c1cccc(Br)c1)c1ccc(N2CCCC2=O)cc1`, the Potency is 26.7 µM (active).
`O=C(NCc1nnnn1-c1ccc(Cl)cc1)c1ccc2c(c1)OCO2`: the max response, negative = inhibition is -15.4% (inactive).
`Cc1ccccc1-c1nc(NC(C)C)nc2cc(-c3ccccc3)sc12`: the max response, negative = inhibition is -6.2% (inactive).
Same read-out and setting: the same measure for `Nc1nc2c(ncn2[C@@H]2O[C@H](CNCc3ccc(OCCCN4CCOCC4)cc3)[C@@H](O)[C@H]2O)c(=O)[nH]1`: -2.1% (inactive).
As for `CC(C)OCCCNC(=O)CN1C(=O)/C(=C/c2ccccc2F)Oc2ccccc21`, the Potency is 26.7 µM (active).
With `O=C(NCc1cccc(C(F)(F)F)c1)c1ccc2sc(COCCO)nc2c1`, the max response, negative = inhibition is -3.85% (inactive).
Take `Cc1cccc(OCC(=O)Nc2ccc(NC(=O)c3ccco3)c(C)c2)c1`: the max response, negative = inhibition is -7.98% (inactive).
As for `COc1cccc(NC(=O)Nc2ccc(F)cc2)c1`, the max response, negative = inhibition was -6.36% (inactive).
Take `CCc1nc2ccc(C(=O)Nc3ccc(OC)c(OC)c3)cn2c1N(C)C(=O)c1cccc(OC)c1`: the max response, negative = inhibition was -6.83% (inactive).
As for `CC(C)c1ccc(NC(=S)NC2CC3C=CC2C3)cc1` (configuration not stated), the max response, negative = inhibition was -23.1% (inactive).
On the same count and under the same terms, the same measure for `COCOCCn1cc(CN2CCS(=O)(=O)N(Cc3ccc(-c4ccccc4)cc3)C(CC(C)C)C2=O)nn1` (configuration not stated): -0.127% (inactive); for `NC(c1csc(NC(=O)Nc2ccccc2Oc2ccccc2)n1)c1ccccc1Cl` (configuration not stated): 0.513% (inactive).
On to `Cc1cc(C)c(S(=O)(=O)N2CCOCC2)cc1C`, for which the Potency was 10.6 µM (active).
For `O=C(Oc1ccc(F)cc1)N1CCOCC1`, the max response, negative = inhibition was -11.5% (inactive).
`Cc1ccc(/C=C2\CCn3c2nc2cc(C(=O)O)ccc2c3=O)c(C)c1`: the max response, negative = inhibition was -12.7% (inactive).
On to `CCOC(=O)[C@]12CCCC=C1N(CCC1=CCCCC1)C(=O)[C@H](CC(=O)N1CCCCC1)C2`, for which the max response, negative = inhibition was -0.904% (inactive).
Consider `O=C(Oc1ccc(C(=S)N2CCOCC2)cc1)c1ccc(F)cc1`, for which the Potency is 21.2 µM (active).
Take `C[C@@H]1CN([C@H](C)CO)S(=O)(=O)c2ccc(C#C[C@@H](C)O)cc2O[C@@H]1CN(C)Cc1ccc(-c2ccccc2)cc1`: the max response, negative = inhibition was -3.99% (inactive).
Regarding `O=S(=O)(c1ccc(-c2ccccc2)cc1)N1CCCC1`, the max response, negative = inhibition is -5.48% (inactive).
On the same count and under the same terms, the same measure for `CCCc1nc2c3ccccc3ccn2c1Cc1ccccc1C(F)(F)F`: -6.42% (inactive); for `COCCCN1C(=O)C(=O)/C(=C(/O)c2ccc3c(c2)CC(C)O3)C1c1cccnc1` (configuration not stated): -4.58% (inactive); for `O=C(c1ccc(Cl)c(Cl)c1)N1CCCC1`: -20.7% (inactive).
Take `Cc1nc2ccccc2nc1CC(O)(c1ccccc1)c1ccccc1`: the max response, negative = inhibition is -15.9% (inactive).
In the case of `O=c1cc(-c2ccccc2)nc(N2CCCCC2)[nH]1`, the Potency is 23.8 µM (active).
Take `CCn1c(SCC(=O)NC2=NCCS2)nnc1C(C)NC(=O)c1ccccc1F` (configuration not stated): the max response, negative = inhibition is -16.2% (inactive).
`CCOC1=C2[C@@H](CN(S(=O)(=O)c3ccc(C)cc3)[C@H]2c2ccccc2F)[C@H]2C(=O)N(Cc3ccccc3)C(=O)[C@H]2C1`: the max response, negative = inhibition was -14.5% (inactive).
For the molecule `CCn1c(Cc2cccs2)nnc1SCC(=O)c1ccc(C)cc1`, the Potency is 16.8 µM (active).
With `CCOc1ccc(Cn2c(SCCCCC#N)nc3c2c(=O)n(C)c(=O)n3C)cc1OCC`, the Potency was 18.9 µM (active).
Take `CN(C(=O)c1ccccn1)c1nnc(-c2ccccn2)s1`: the max response, negative = inhibition is 1.77% (inactive).
Regarding `CN1C(=O)c2cccc3c(N)ccc(c23)C1=O`, the Potency was 3.36 µM (active).
For `CC(=O)C[C@@H]1OC[C@H](C)N1S(=O)(=O)c1ccc(C)cc1`, the max response, negative = inhibition is -5.26% (inactive).
Take `NC(=O)C1(N2CCCC2)CCN(Cc2ccccc2)CC1`: the max response, negative = inhibition was -7.37% (inactive).
Consider `CC(C)OC(=O)c1cc(NC(=O)C2C3CCC(O3)C2C(=O)O)cc(C(=O)OC(C)C)c1` (configuration not stated), for which the max response, negative = inhibition was -3.95% (inactive).
Take `O=C(NCc1cccnc1)c1ccc2nc([C@@H]3O[C@H](CO)[C@H](O)[C@H](O)[C@H]3O)[nH]c2c1`: the max response, negative = inhibition was -4.09% (inactive).
As for `O=C(O)c1ccccc1/C=N/Nc1ccc(S(=O)(=O)Nc2ccc(Cl)cc2)cc1[N+](=O)[O-]`, the max response, negative = inhibition is -22.4% (inactive).
Regarding `COc1ccc(Nc2cc(=O)oc3ccccc23)cc1`, the max response, negative = inhibition was -6.94% (inactive).
Consider `O=C(CCN1CCN(c2ccccc2)CC1)NNC(=S)Nc1ccccc1`, for which the max response, negative = inhibition is 2.64% (inactive).
For `Cc1cc(C(=O)N/N=C/c2ccc(O)c([N+](=O)[O-])c2)c(C)n1-c1ccc(F)cc1`, the max response, negative = inhibition is -24.1% (inactive).
`CCOC(=O)c1c(NC(=O)C2CC=CCC2C(=O)O)sc(C)c1CC` (configuration not stated): the Potency was 26.7 µM (active).
On to `COc1cc(CCN=Cc2ccccc2O)c([N+](=O)[O-])cc1OC`, for which the max response, negative = inhibition was -15.3% (inactive).
For the molecule `CC(=O)Nc1cccc(Nc2ccc(C#N)cc2)c1`, the max response, negative = inhibition was 0.998% (inactive).
`Clc1ccccc1CSc1nnc(-c2ccco2)c(-c2ccco2)n1`: the Potency is 13.4 µM (active).
Consider `CCN1CCC2(CC1)N=C(c1ccc(F)cc1)C(=S)N2C(=O)c1ccc(C)cc1`, for which the Potency was 15 µM (active).
Take `CC(C)C[C@@H](COCc1ccc(Cl)cc1)N1CCN(C(=O)c2ccc(Cl)cc2Cl)CCC1=O`: the max response, negative = inhibition was -7.05% (inactive).
As to `COc1ccc(C(=O)NCc2nnc(SCC(=O)NC3=NCCS3)n2C)cc1`, the max response, negative = inhibition is -0.0324% (inactive).
Take `O=C(COc1ccc(Cl)cc1)N1CCN(c2cccc(C(F)(F)F)c2)CC1`: the Potency is 18.9 µM (active).
Consider `Cc1cc(C)c(NC(=S)N2CCCC2C(=O)O)c(C)c1` (configuration not stated), for which the Potency is 6.7 µM (active).
Take `Cc1ccc(C(=O)NC(=S)Nc2ccc(N3CCOCC3)cc2)cc1`: the max response, negative = inhibition is -12.8% (inactive).
Regarding `Cc1ccc(-c2nn(-c3ccccc3)cc2C(=O)NC2CCC(O)CC2)cc1` (configuration not stated), the max response, negative = inhibition is 6.03% (inactive).
Consider `COc1ccc(NC(=O)C2Cc3c(-c4ccc5c(c4)OCO5)ccnc3O2)cn1` (configuration not stated), for which the max response, negative = inhibition is -5.75% (inactive).
Regarding `CCSc1nc(O)c(C(c2cccc(OC)c2)c2c(O)nc(SCC)[nH]c2=O)c(=O)[nH]1`, the max response, negative = inhibition was -21.7% (inactive).
Take `CC(=O)Nc1cc(-c2cccc(CO)c2)cn2c(-c3cccc(C(F)(F)F)c3)cnc12`: the max response, negative = inhibition was -14.2% (inactive).
Same read-out and setting: the same measure for `CCCn1c(=O)c(C(=O)Nc2cc(C)ccn2)c(O)c2ccccc21`: -9.12% (inactive); for `CN1OC[C@@H]2CN(S(=O)(=O)c3cccc(C(F)(F)F)c3)[C@H](c3ccc(-c4cc5ccccc5o4)cc3)C[C@@H]21`: -19.4% (inactive); for `CC(=O)Nc1cnc(-c2ccc(O)cc2C)cn1`: -2.97% (inactive).
Take `Cn1c(=O)[nH]c(=O)c2c1nc(N1CCN(CCO)CC1)n2CCSc1nc2ccccc2s1`: the max response, negative = inhibition is -15.4% (inactive).
Still for that read-out and setting: next, `Cc1ccc(S(=O)(=O)N2CCCCC2)cc1NC(=O)CCNC(=O)c1ccccc1Cl`: -0.377% (inactive).
`COc1ccc(C(=O)N2CCCCC2c2cc(C(=O)Nc3ccc(F)c(Cl)c3)no2)cc1` (configuration not stated): the max response, negative = inhibition was -10.1% (inactive).
In the case of `Cc1nonc1C(=O)N/N=C/c1ccc(O)cc1`, the max response, negative = inhibition is -1.21% (inactive).
For the molecule `COc1ccccc1-n1c(SCC(=O)Nc2ccc(Cl)cc2)nc(O)c(Cc2ccccc2)c1=O`, the max response, negative = inhibition is -10.5% (inactive).
`O=C(NN=Cc1ccc([N+](=O)[O-])cc1)C1CC1`: the max response, negative = inhibition is -0.264% (inactive).
Take `COc1ccc([C@H]2C[C@@H](n3cc(COC(=O)c4ccccc4)nn3)[C@H](O)CN2C(=O)c2cccs2)cc1`: the max response, negative = inhibition is -9.99% (inactive).
For the molecule `CSc1nc(C)cc(SC(C(C)=O)C(=O)Nc2ccccc2)n1` (configuration not stated), the Potency is 26.7 µM (active).
In the case of `O=C(Cc1ccc2c(c1)CCCC2)Nc1ccccc1Cl`, the Potency is 16.8 µM (active).
With `O=C(O)c1ccccc1N=N/C(=N/Nc1cc(S(=O)(=O)O)ccc1O)c1ccccc1`, the Potency was 16.8 µM (active).
Regarding `COc1ccc(N(C)C(=O)CCS(=O)(=O)c2cccc3nsnc23)cc1`, the max response, negative = inhibition was -20.6% (inactive).
Regarding `Cc1ccc(-n2nc3c(=O)n(C(C)C(=O)NCc4ccc5c(c4)OCO5)nc(C)c3c2C)cc1` (configuration not stated), the max response, negative = inhibition is -18.3% (inactive).
The same measure, in the same setting: next, `Cc1ccccc1S(=O)(=O)NC(=O)C1(C)CCN1C(=O)Cc1ccc(Cl)cc1Cl` (configuration not stated): -14.1% (inactive).
